In all, about 110,000 compounds were measured (“z-score”: median about -0.1, highest 2% from about 2 on). Shown is part of a subset that was picked to be rich in the highest values. The source made the active and inactive calls.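 The calls were made as follows: active = z-score in the third read window above 3 or below -3; inactive = the rest.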
biological target: Metabotropic glutamate receptor 8 (Rattus norvegicus) (UniProt P70579); assay: mGluR8 Gi/Go-coupled signaling modulation – cell-based, rat, thallium flux, HTS, primary screen (AID 488969); conditions: HEK293 rat mGluR8, GIRK (G protein-gated inwardly rectifying potassium channel) thallium flux, FluoZin2; at 10 µM; stronger effect = higher value; submaximal glutamate (EC20) added with thallium
Sequence (P70579 whole entry, looked up): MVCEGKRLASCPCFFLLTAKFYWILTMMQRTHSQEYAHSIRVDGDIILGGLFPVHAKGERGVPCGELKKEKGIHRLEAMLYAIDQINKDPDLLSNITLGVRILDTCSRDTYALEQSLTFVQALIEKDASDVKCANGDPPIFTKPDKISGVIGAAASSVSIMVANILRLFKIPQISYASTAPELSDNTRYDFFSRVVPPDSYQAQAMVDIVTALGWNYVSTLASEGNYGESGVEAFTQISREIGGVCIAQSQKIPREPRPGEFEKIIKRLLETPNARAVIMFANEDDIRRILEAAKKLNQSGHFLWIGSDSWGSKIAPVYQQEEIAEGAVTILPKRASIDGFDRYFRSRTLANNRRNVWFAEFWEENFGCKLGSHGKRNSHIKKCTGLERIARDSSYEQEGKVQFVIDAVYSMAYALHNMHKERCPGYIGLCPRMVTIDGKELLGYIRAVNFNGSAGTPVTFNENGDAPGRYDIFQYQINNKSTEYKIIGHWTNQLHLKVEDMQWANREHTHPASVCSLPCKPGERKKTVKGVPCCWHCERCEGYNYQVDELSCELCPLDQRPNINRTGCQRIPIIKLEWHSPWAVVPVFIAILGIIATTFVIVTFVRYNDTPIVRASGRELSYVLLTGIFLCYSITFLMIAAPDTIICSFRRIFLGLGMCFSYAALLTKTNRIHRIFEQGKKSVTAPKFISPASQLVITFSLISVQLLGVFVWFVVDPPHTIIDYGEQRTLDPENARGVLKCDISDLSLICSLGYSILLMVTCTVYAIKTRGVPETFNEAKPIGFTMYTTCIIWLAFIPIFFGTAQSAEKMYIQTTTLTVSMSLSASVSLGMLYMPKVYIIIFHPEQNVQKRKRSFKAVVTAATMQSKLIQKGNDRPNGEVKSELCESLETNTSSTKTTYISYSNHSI

| SMILES | z-score |
| --- | --- |
| CCCc1cc(C(N)=S)ccn1 | 2.24 |
| c1ccc(-c2ccn3nnnc3n2)cc1 | -0.244 |
| CC(C)Oc1ccc(/C(O)=C2/C(=O)C(=O)N(CCCn3ccnc3)C2c2cccnc2)cc1 (stereo not drawn) | -0.0218 |
| S=c1[nH]nc(Cc2ccccc2)n1-c1ccccc1 | 0.938 |
| O=C(COC(=O)c1cnccn1)c1ccc2ccccc2c1 | 0.118 |
| Cc1noc(C(=O)NCc2ccccc2)c1Cl | -0.324 |
| Brc1ccc(-c2nnc3c4ccccc4nc(N4CCOCC4)n23)cc1 | 4.42 (active) |
| COCCNc1ncnc2c1cnn2-c1ccc(Cl)cc1 | 0.0016 |
| CCOC(=O)C(C)n1cnc2c1c(=O)[nH]c(=O)n2C (stereo not drawn) | -0.374 |
| Cc1ccc(NC(=O)NNC(=O)c2cccs2)cc1 | 0.53 |
| O=C(Nc1ccccc1Oc1ccccc1)c1ccccc1F | -0.161 |
| Cn1c(=O)[nH]c(=O)c2c1nc(NC1CCCCC1)n2Cc1ccccc1 | 0.331 |
| O=C1N/C(=C/c2ccc(N3CCCC3)cc2)C(=O)N1c1ccccc1 | -0.886 |
| CCOC(=O)c1ccc(NC(=S)NCCC2=CCCCC2)cc1 | -0.19 |
| Cc1cccc(N(C(=O)c2sc(C)nc2C)C(C(=O)NCc2ccco2)c2ccccc2)c1 (stereo not drawn) | -1.18 |
| Cc1cc(Cl)ccc1OCCCC(=O)NCC1CCCO1 (stereo not drawn) | -0.79 |
| O=C(CSc1ccc(Cl)cc1)N1CCN(c2ccc(Cl)cc2[N+](=O)[O-])CC1 | -0.109 |
| CCc1ccc2[nH]c(=O)c(C(c3nnnn3Cc3ccco3)N3CCC(C)CC3)cc2c1 (stereo not drawn) | -0.27 |
| COCCCN1C(=O)c2ccccc2C1C(=O)NC1CCCCCC1 (stereo not drawn) | 0.0327 |
| Cc1nc2sccn2c(=O)c1Br | 0.0767 |
| C=C(C)C1CC=C(C)/C(=N/NC(=O)COc2ccccc2C)C1 (stereo not drawn) | 1 |
| CCc1ccc2nc(Nc3nc(COC)cc(=O)[nH]3)nc(C)c2c1 | 2.69 |
| O=C(COc1ccc(Br)cc1Cl)NC(=S)N1CCc2ccccc21 | 2.28 |

| SMILES | z-score |
| --- | --- |
| O=C(NNC(=S)Nc1cccc(C(F)(F)F)c1)c1cccc(Cl)c1 | 2.97 |
| Cc1ccc(OCC(=O)N2CCc3ccccc32)cc1 | -0.113 |
| O=C(CCCOc1ccc(Cl)cc1Cl)N1CCCc2ccccc21 | -0.0365 |
| O=C(c1cc(-c2ccccc2)on1)N1CCN(C(=O)c2ccco2)CC1 | 2.21 |
| Cn1c(=O)oc2cc(S(=O)(=O)NC3CCCc4ccccc43)ccc21 (stereo not drawn) | 0.254 |
| Cc1ccc(NC(=O)CCSCCC(=O)Nc2ccc(C)c(C)c2)cc1C | -0.0616 |
| CCN(CC)S(=O)(=O)c1ccc(N2CCOCC2)c(NC(=O)Cc2ccccc2)c1 | -0.339 |
| Cc1ccc(S(=O)(=O)Nc2ccc3nc(C)sc3c2)cc1 | -0.613 |
| CCOC(=O)c1c(-c2ccc(C)o2)csc1NC(=S)NC(=O)c1ccccc1Br | 0.406 |
| COCCn1c(CN(Cc2ccccc2)Cc2ccccc2)nc2c1c(=O)n(C)c(=O)n2C | 3.37 (active) |
| O=C(CC(=O)c1ccccc1)Nc1ccc2c(c1)OCCO2 | -0.987 |
| Cc1ccc(Cl)cc1N1CCN(C(=O)CSc2nnc3n2C(C)(C)Cc2ccccc2-3)CC1 | 1.18 |
| Oc1c(N=Nc2ccccn2)ccc2ccccc12 | 13.6 (active) |
| CCOC(=O)c1c(C)[nH]c(C(=O)COC(=O)CNC(=O)c2ccc(Br)cc2)c1C | -0.279 |
| CCCC(=O)Nc1ccccc1-c1nnn(CC(=O)Nc2ccc(OCC)cc2)n1 | -0.817 |
| COc1ccc(C(=O)N2CCN(C3CCC(c4ccccc4)CC3)CC2)cc1OC (stereo not drawn) | -1.61 |
| CCC(=O)N1N=C(c2c(-c3ccccc3)c3cc(Cl)ccc3[nH]c2=O)CC1c1ccco1 (stereo not drawn) | -0.155 |
| CC1=NN(c2ccccc2)C(=O)C1C(=O)c1ccccc1 (stereo not drawn) | -0.168 |
| O=C(CSc1ncnc2c1oc1ccccc12)NCC1CCCO1 (stereo not drawn) | -0.215 |
| COc1cccc(C(=O)CSc2nnnn2C)c1 | -0.273 |
| Cc1nc2ccccc2cc1C(=O)N/N=C/c1ccco1 | 0.211 |
| O=c1c2ccccc2[nH]c(=S)n1CCCN1CCN(C2CCCCC2)CC1 | 10.2 (active) |
| Cc1cc(=O)oc2cc(OCC(=O)Nc3nnc(CC(C)C)s3)ccc12 | -0.0633 |

| SMILES | z-score |
| --- | --- |
| COC(=O)c1cc(-c2cccc(OC)c2)on1 | -1.1 |
| CCN(CC)CCCn1c(=S)[nH]c2cc(OC)c(OC)cc2c1=O | -0.0622 |
| CN(C)c1ccc(C(=O)Nc2nc3c(s2)CCCC3)cc1 | 0.874 |
| CCNC(=O)NC(=O)COC(=O)CCCSc1nc2ccccc2[nH]1 | 3.23 (active) |
| CCCn1c(CCNC(=O)c2cccs2)nc2ccccc21 | -0.594 |
| N=c1c2c(-c3ccccc3)c(-c3ccccc3)n(Cc3ccccc3)c2ncn1CCCO | 4.35 (active) |
| Cc1ccc(-c2noc(CCC(=O)N(C)c3ccccc3C)n2)cc1 | 0.361 |
| Cc1csc(NC(=O)CSc2nnc(CCNC(=O)c3ccc(Cl)c(Cl)c3)n2C)n1 | -0.837 |
| CCOCCCn1c(SCC(=O)NC(C)C)nc2ccccc2c1=O | 0.328 |
| COC(=O)CSc1nc(N)c(C#N)c(-c2ccco2)c1C#N | -0.328 |
| COc1cccc2sc(Nc3nc(-c4cc5ccccc5oc4=O)cs3)nc12 | 0.111 |
| Cc1ccccc1N1C(=O)C(Oc2ccc(Cl)cc2)C1CNC(C)(C)C (stereo not drawn) | 0.46 |
| O=c1c2cccnc2[nH]c(=S)n1CCCN1CCN(c2ccc(F)cc2)CC1 | 0.723 |
| C=C(C)CNC(=S)N/N=C/c1ccc(N2CCOCC2)cc1 | 0.134 |
| CCc1c(C(=O)Nc2nnc(C3CC3)s2)csc1C | 1.09 |
| CNC(=S)N/N=C/c1ccccc1Cl | 1.82 |
| O=C(NC(=S)Nc1cccc(Cl)c1N1CCCCC1)c1cccs1 | 2.55 |
| O=C1CC(c2ccc3c(c2)OCO3)C2=C(CCCC2=O)N1 (stereo not drawn) | -0.2 |
| CCCCCOc1ccc(Br)cc1/C(C)=N/NC1=NCCN1 | 1.05 |
| COC(=O)c1ccc(/C=N/NC(=O)CC(=O)NC(C)C)cc1 | -0.108 |
| Cc1ccnc(N(C(=O)c2cccs2)C(=O)c2cccs2)c1 | -0.0449 |
| CN(C)S(=O)(=O)c1cccc(NC(=S)N/N=C/C(c2ccccc2)c2ccccc2)c1 | 0.384 |
| CC(Sc1ccc(Cl)cc1)C(=O)Nc1ccc(S(=O)(=O)N2CCOCC2)cc1 (stereo not drawn) | 0.967 |

| SMILES | z-score |
| --- | --- |
| CC(C)c1ccc(OCC(=O)NC(=S)Nc2ccc3c4c(cccc24)CC3)cc1 | 1.27 |
| CCOC(=O)Cc1csc(NC(=O)CSc2nnc(C(C)C)n2CC)n1 | 0.0208 |
| Cc1ccc(C)c(OCC(=O)N/N=C/c2c(C)nn(-c3ccccc3)c2Cl)c1 | 2.98 |
| Cc1ccc(-c2cc(-c3ccccc3[N+](=O)[O-])[nH]n2)c(O)c1 | -0.292 |
| CCOc1ccc(NC(=O)CCCN2C(=S)NC(C)(C)CC2C)cc1 (stereo not drawn) | -0.466 |
| CCC1CCCCN1S(=O)(=O)c1ccc(C(=O)Nc2nnc(-c3ccccc3Cl)o2)cc1 (stereo not drawn) | 1.12 |
| O=C(COC(=O)Cn1cnc2ccccc2c1=O)Nc1ccc(Cl)c(C(F)(F)F)c1 | -0.01 |
| O=S(=O)(Nc1ccc(N=Nc2ccccc2)cc1)c1ccccc1 | -0.241 |
| O=C(NCc1cccnc1)/C(=N\O)c1ccccc1 | 2.02 |
| COc1cc(OC)c(NC(=O)c2cccc(F)c2)cc1Cl | -0.155 |
| c1ccc2c(NC3CCCC3)nnc(NC3CCCC3)c2c1 | 3.18 (active) |
| CCN1C(=O)/C(=C\N(C)C)NC1=S | -0.121 |
| Cc1cccc(-n2cc(-c3ccc([N+](=O)[O-])cc3)[nH]c2=S)c1 | 0.401 |
| Cc1ccc(NC(=O)COC(=O)c2sccc2C)cc1S(=O)(=O)N1CCOCC1 | 1.38 |
| O=C(CSCC(=O)N1CCOCC1)Nc1nc(-c2ccc3c(c2)OCO3)cs1 | 2 |
| O=C(NN=C1CCCCCCC1)C(=O)NC1CCCCC1 | 0.327 |
| Cc1cc(NC(=O)c2ccc(C)s2)n(-c2ccccc2)n1 | 0.239 |
| CCOC(=O)C1=C(C)OC(N)=C(C#N)C1c1cncc(-c2ccc(F)cc2)c1 (stereo not drawn) | 2.92 |
| CCOC(=O)CN1C(=O)C(C)(C)Oc2ccc(C(=O)Nc3ccccc3)cc21 | -0.637 |
| CCCCOP(=O)(OCCCC)C(O)c1ccc(Br)cc1 (stereo not drawn) | -0.269 |
| COc1ccccc1-n1c(SCC(=O)N2CCc3ccccc32)nc2c(c1=O)SCC2 | -0.558 |
| Cc1ccc(NC(=O)NC(=S)NC(=O)c2ccccc2)cc1 | 1.68 |
| Cc1c(C(=O)N2CCOCC2)[nH]c2c1C(=O)CC(c1ccc(Cl)cc1)C2 (stereo not drawn) | -0.803 |

| SMILES | z-score |
| --- | --- |
| Cc1cc(C(=O)COC(=O)Cc2n[nH]c(=O)c3ccccc23)c(C)n1-c1cccc(C(F)(F)F)c1 | -1.01 |
| COc1cccc(/C=N/n2c(=S)n(C)c3ccccc32)c1OC | 2.32 |
| O=C(Nc1ccc2c(c1)OCCO2)c1ccc2nccnc2c1 | 0.215 |
| CN(C)CCn1c(NC(=O)c2ccc(Cl)cc2)nc2ccccc21 | 0.381 |
| CCC(NC(=O)Cn1cnc2c(=O)n(C)c(=O)n(C)c21)c1ccccc1 (stereo not drawn) | 0.0869 |
| Cn1nc(CC(=O)Nc2cccc3ncccc23)c2ccccc2c1=O | 2.01 |
| Cc1ccc(-c2cc(-c3ccccc3)[nH]c(=S)c2C#N)cc1 | 3.09 (active) |
| CCCC(=O)NC(Nc1cccc(C(F)(F)F)c1)C(Cl)(Cl)Cl (stereo not drawn) | -0.917 |
| O=C1c2ccccc2C(=O)N1CC1=CCS(=O)(=O)C1 | 0.399 |
| O=c1c2ccccc2[nH]c(=S)n1Cc1cccs1 | 2.21 |
| Cc1cccc(NC(=S)NNC(=O)c2csc3c2CCC(C)C3)c1 (stereo not drawn) | 9.39 (active) |
| Cc1nn(CC(=O)Nc2cc(S(=O)(=O)N(C)C)ccc2Cl)c(C)c1[N+](=O)[O-] | 0.164 |
| CCC(C)(C)NC(=O)C(c1ccc(F)cc1)N(Cc1ccco1)C(=O)c1snc(C(N)=O)c1N (stereo not drawn) | -0.00804 |
| Cc1ccccc1NS(=O)(=O)c1cc(S(C)(=O)=O)ccc1Cl | -0.0663 |
| O=C(c1ccccc1)n1ccn(-c2ccccc2)c1=S | -1.09 |
| Cc1cc(C)cc(NS(=O)(=O)c2ccc3[nH]c(=O)[nH]c3c2)c1 | 0.711 |
| O=S(=O)(c1ccccc1Cl)N1CCCC(c2nc(-c3cccnc3)no2)C1 (stereo not drawn) | 2.62 |
| CC(C)NC(=O)c1cccc(Br)c1 | -0.0557 |
| S=c1nn[nH]n1C12CC3CC(CC(C3)C1)C2 | 2.46 |
| C=CCn1c(-c2ccc(S(=O)(=O)N3CCOCC3)cc2)csc1=Nc1ccccc1 | 0.017 |
| C=CCN(C(C)=O)C1CC(=O)N(c2ccc(OCCC)cc2)C1=O (stereo not drawn) | -0.00882 |

From PubChem BioAssay AID488969 (Vanderbilt High Throughput Screening Facility, 2010)
